Here are results for 24 compounds from PubChem BioAssay (NCATS).

A short description of test [1]: Viability qHTS for spleen associated tyrosine kinase inhibitor (SYKi) naive MV4-11 cells (AID 1963823). Further: nearly all actives have a fitted effect of over 40% in size. The gist of the method: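 CellTiter-Glo luminescence, 10 min room-temperature incubation, gave viability. Cells: naive MV4-11 (500/well), treated 72 hr at 37 C, 5% CO2.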
(In general: In qHTS, concentration-response curves come from the screen itself.)

Test [2] in a line: Viability qHTS for spleen associated tyrosine kinase inhibitor (SYKi) drug resistant MV4-11 cells (AID 1963824). Further: nearly all actives have a fitted effect of over 35% in size. The method in brief:
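SYK inhibitor-resistant MV4-11 AML cells, 500 per well, added to predispensed compounds and incubated 72 hr at 37 C, 5% CO2. Viability measured by CellTiter-Glo luminescence after 10 min at room temperature.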

Test [3] can be described thus: Cellular viability qHTS for adrenocortical cancer (ACC) cell line SW-13 (AID 1963989). Further: nearly all actives have a fitted effect of over 65% in size.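 On activity (max response): cells grown in serum-free medium with ITS supplement; on the % scale 0 is the no-effect control and ±100 the full control effect.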 To be noted: SW-13 ACC cells viability, CellTiter-Glo, 48 h; activity (max response): stronger effect = lower value. The gist of the method: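 Compound titrations (up to 46 uM final, in DMSO) were applied to SW-13 cells for 48 h at 37C/5% CO2. Reading used CellTiter-Glo after 20 min at room temperature; fitted curves yielded IC50 and efficacy.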

The nature of test [4]: Cellular viability qHTS for adrenocortical cancer (ACC) cell line NCI-H295R (AID 1963990). Further: nearly all actives have a fitted effect of over 60% in size. The method in brief:
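Readout: CellTiter-Glo luminescence, 20 min RT. Exposure: 48 h, 37C/5% CO2. Cells: NCI-H295R, ITS-DMEM serum-free. Range: up to 46 uM. Analysis: 4PL fit, IC50 plus efficacy.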

Where “and” joins values, the source holds several entries; their conditions need not be identical. Identical values can stand only once. Records with an inconclusive call do not appear. Where a structure was tested more than once in an assay, its records may differ in their call. Calls of active or inactive are those of the source. The call rests on the fitted dose curve; in most records, active means well fitted curve in the direction sought with a large enough effect; inconclusive means small, poorly fitted or top-dose-only effect, or another doubt; inactive means no such curve, though single readings can be large; an effect the other way counts as inactive or inconclusive.
Potency means the concentration at half of the fitted maximal effect.

With `CNC(=O)c1cccc2cc(Oc3ccnc4cc(OCC5(N)CC5)c(OC)cc34)ccc12`, the Potency in test [1] is 13 µM (active); in test [2], 14.8 µM (active) and 20.6 µM (active); in test [3] it was 28.2 µM (active); in test [4] it was 22.4 µM (active).
For `CCCCc1ncc(/C=C(\Cc2cccs2)C(=O)O)n1Cc1ccc(C(=O)O)cc1`, the Potency entry in test [1], in test [2] and in test [4] was “inactive” in each case. For the same compound, the activity (max response) in test [3] is 6.21% (inactive).
`CC(C)COCC(CN(Cc1ccccc1)c1ccccc1)N1CCCC1` (stereo unspecified): the Potency was 13.3 µM (active) and 14.8 µM (active) in test [1]; 15 µM (active) and 11.8 µM (active) in test [2]; 4.11 µM (active) and 28.2 µM (active) in test [3]; 15.8 µM (active) in test [4].
Regarding `COc1cc(C(=S)N2CCOCC2)cc(OC)c1OC`, the Potency entry in test [1], in test [2] and in test [4] was “inactive” throughout. Also, in test [3], the activity (max response) was 1.86% (inactive).
For `O=[N+]([O-])c1ccc(-c2nc(-c3ccc(F)cc3)c(-c3ccncc3)[nH]2)cc1`, the Potency in test [1] was 14.8 µM (active) and 5.17 µM (active); in test [2] it was “inactive and 9.34 µM (active) and 2.06 µM (active)”. Also, in test [3], the activity (max response) was -1.63% (inactive). Moreover, the Potency result in test [4] is “inactive”.
As for `OCC(O)CN1CCN(c2ccccc2)CC1` (stereo unspecified), in test [1], the Potency is 422 nM (active) and inactive. Besides, the Potency entry in test [2] and in test [4] was “inactive” in each case. Also, the activity (max response) in test [3] was -5.47% (inactive).
For the compound `COc1ccccc1OCC(O)CO` (stereo unspecified), the Potency entry in test [1], in test [2] and in test [4] was “inactive” each time. Further, the activity (max response) in test [3] is 13.4% (inactive).
Take `O=C1CC2(CCCC2)CC(=O)N1CCNCC1COc2ccccc2O1` (stereo unspecified): the Potency result in test [1], in test [2] and in test [4] was “inactive” in each case. Besides, the activity (max response) in test [3] is 6.61% (inactive).
`Cc1cccc(C)c1NC(=O)c1ccc(N)cc1`: the Potency result in test [1], in test [2] and in test [4] was “inactive” in each case. Moreover, the activity (max response) in test [3] is 6.32% (inactive).
Consider `Cn1cc(/C=C/C(=O)c2cccc(F)c2)cc1/C=C/C(=O)NO`, for which the Potency in test [1] is 3.72 µM (active); in test [2], 4.17 µM (active). Moreover, the activity (max response) in test [3] was 9.4% (inactive). Besides, the Potency entry in test [4] was “inactive”.
In the same order, the values of `Cc1oc(=O)oc1COC(=O)[C@@H]1N2C(=O)[C@@H](NC(=O)[C@H](N)c3ccccc3)[C@H]2SC1(C)C` are “inactive”, “inactive”, 7.35% (inactive) and “inactive”.
Consider `CC[C@@H]1[C@H](F)C(=O)N[C@@H]1COc1nccc2cc(C(N)=O)c(OC)cc12`, for which the Potency in test [1] is 11.8 µM (active); in test [2], 14.8 µM (active). Moreover, the activity (max response) in test [3] is -21.5% (inactive). Further, the Potency entry in test [4] was “inactive”.
As to `O=C1CC[C@H](C(=O)N2CCCCC2)N1`, the Potency result in test [1], in test [2] and in test [4] was “inactive” each time. Further, the activity (max response) in test [3] was -2.75% (inactive).
Turning to `CC(=O)CC(c1ccc([N+](=O)[O-])cc1)c1c(O)c2ccccc2oc1=O` (stereo unspecified), the Potency entry in test [1], in test [2] and in test [4] was “inactive” each time. Further, the activity (max response) in test [3] is -8% (inactive).
`CO[C@H]1/C=C\C=C(\C)C(=O)NC2=CC(=O)C(NCCN(C)C)=C(C[C@@H](C)C[C@H](OC)[C@H](O)[C@@H](C)/C=C(/C)[C@@H]1OC(N)=O)C2=O`: the Potency in test [1] was 0.0332 µM (active); in test [2] it was 0.0833 µM (active); in test [3] it was 0.282 µM (active); in test [4] it was 2 µM (active).
As to `CCS(=O)(=O)N1CCN(c2ccc(Nc3ncc(C(N)=O)c(NC4CC4)n3)cc2)CC1`, the Potency in test [1] is 130 nM (active) and 332 nM (active); in test [2] it was 184 nM (active) and 525 nM (active); in test [3] it was 22.4 µM (active); in test [4] it was 10 µM (active).
Take `COc1cc(C(=S)N2CCOCC2)ccc1O`: the Potency result in test [1], in test [2] and in test [4] was “inactive” each time. For the same compound, the activity (max response) in test [3] is -19.3% (inactive).
In the case of `CCN(c1cc(C#CCN2CCOCC2)cc(C(=O)NCc2c(C)cc(C)[nH]c2=O)c1C)C1CCC(N(C)CCOC)CC1` (stereo unspecified), the Potency entry in test [1], in test [2] and in test [4] was “inactive” each time. In test [3], the activity (max response) is 7.49% (inactive).
Turning to `CC(C)OP(=O)(CP(=O)(OC(C)C)OC(C)C)OC(C)C`, the Potency result in test [1], in test [2] and in test [4] was “inactive” each time. Also, the activity (max response) in test [3] was 9.07% (inactive).
As for `CCN(CC)CCOC(=O)C1(c2ccccc2)CCCC1`, the Potency entry in test [1], in test [2] and in test [4] was “inactive” each time. Moreover, in test [3], the activity (max response) was 8.5% (inactive).
On to `CNC(=O)[C@H]1O[C@@H](n2cnc3c(NCc4cccc(I)c4)nc(Cl)nc32)[C@H](O)[C@@H]1O`, for which the Potency in test [1] was 14.8 µM (active); in test [2] it was 8.33 µM (active). Further, the activity (max response) in test [3] is 2.68% (inactive). Also, the Potency entry in test [4] is “inactive”.
With `C[C@@H](O)[C@@H](C)Oc1nc(Nc2ccc(S(=N)(=O)C3CC3)cc2)ncc1C(F)(F)F` (stereo partly specified), the Potency in test [1] is 3.32 µM (active); in test [2] it was 11.8 µM (active). For the same compound, the activity (max response) in test [3] is 4.29% (inactive). Moreover, the Potency entry in test [4] is “inactive”.
In the case of `COc1ccc(-c2cc(C(O)C3CCCCN3)c3ccccc3n2)cc1` (stereo unspecified), the Potency in test [1] was 0.525 µM (active); in test [2], 1.66 µM (active); in test [3], 28.2 µM (active); in test [4] it was 11.2 µM (active).
As to `CCC1NC(=O)c2cc(S(N)(=O)=O)c(Cl)cc2N1` (stereo unspecified), the Potency entry in test [1], in test [2] and in test [4] was “inactive” throughout. Moreover, the activity (max response) in test [3] is 11.8% (inactive).
